Rce1 inh: inhibitors of yeast Ras-converting enzyme | calls only | actives 0.27% (n = 290,000) | Q03530 | yeast membranes, quenched prenylated peptide cleavage fluorescence;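 active = fall in fluorescence gain of 50% or more versus controls, with final raw signal at or below 3038400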
PfM18AAP inh-1: blocks P. falciparum M18 aspartyl aminopeptidase | recombinant PfM18AAP, H-Glu-NHMec fluorogenic cleavage | AID 1822 | actives 1.2% (n = 290,000) | inhibition, % at 7.35 µM;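 active = inhibition above the campaign mean inhibition over all tested compounds plus 3 SD, cut at about 28% in these data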
DNA FID counter: counter-screen for HCV NS3 helicase inhibitors: DNA intercalator displacement. inhibition, % at 7.9 µM. actives 0.17% (n = 290,000). DNA fluorescent intercalator displacement, fluorescence; in the data active = inhibition above about 37%;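 note: higher means more ethidium bromide displaced from hairpin DNA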
Kir21 block: blocks the mouse Kir2.1 inward-rectifier potassium channel | P35561 | HEK293-Kir2.1, FluxOR thallium flux fluorescence; hits give low values | B-score at 10 µM | actives 0.85% (n = 310,000) | AID 1672;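 active = fluorescence ratio B-score at or below minus 3 SD of library scores, with starting-brightness B-score within 2 SD, cut at about -4.2 in these data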;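 note: channel flux triggered by added potassium and thallium sulfate stimulus; B-score of peak minus minimum fluorescence over baseline after thallium stimulus; more negative B-score means stronger Kir2.1 block with less thallium influx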
PfM18AAP inh-2: PfM18AAP inhibition, confirmation; inhibition, % at 7.35 µM; shares compounds with PfM18AAP inh-1; recombinant PfM18AAP, H-Glu-NHMec fluorogenic cleavage; actives 28% (n = 2,400);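 active = mean inhibition over replicate wells above the hit cutoff set for the earlier primary screen, cut at about 29% in these data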
CTSL1 confirm: Cathepsin L (human) inhibition, confirmation; shares compounds with PfM18AAP inh-1; purified cathepsin L1, Z-Leu-Arg-MCA fluorescence; inhibition, % at 5.96 µM; 2,400 tested, under 10 active;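 active = average inhibition across replicates above the hit cutoff set in the earlier primary screen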
Target sequence (P07711 whole entry, looked up): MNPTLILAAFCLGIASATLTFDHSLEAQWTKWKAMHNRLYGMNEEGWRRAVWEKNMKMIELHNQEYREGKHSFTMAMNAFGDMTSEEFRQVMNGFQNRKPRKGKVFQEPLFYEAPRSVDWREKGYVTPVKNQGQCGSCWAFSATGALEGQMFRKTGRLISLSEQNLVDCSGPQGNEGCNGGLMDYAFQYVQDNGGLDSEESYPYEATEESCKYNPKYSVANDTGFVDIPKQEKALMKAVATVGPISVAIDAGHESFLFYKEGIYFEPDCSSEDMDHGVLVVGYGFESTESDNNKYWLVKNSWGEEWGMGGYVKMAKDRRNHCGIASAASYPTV
Numbers stand for hits. Rows were chosen to be rich in hits. Some 2.3% of all compounds tested hit in one or more screens of this group.

For c1ccc2c(Nc3ccc4c(c3)OCCO4)c3c(nc2c1)CCC3 the results were Rce1 inh inactive, PfM18AAP inh-1 inactive, DNA FID counter inactive and Kir21 block inactive.
Screening C/C(=N\NC(=O)c1nnn(-c2nonc2N)c1CN1CCc2ccccc21)c1ccccc1O returned Rce1 inh inactive, PfM18AAP inh-1 inactive, DNA FID counter inactive and Kir21 block inactive.
Screening CCOC(=O)c1c(C)n(C)c2cc(Br)c(O)c(O)c12 returned Rce1 inh inactive, PfM18AAP inh-1 51, DNA FID counter inactive, Kir21 block inactive, PfM18AAP inh-2 53 and CTSL1 confirm inactive.
Screening CCn1nc(C)cc1C(=O)N1CCCC(N2CCN(Cc3ccc4c(c3)OCO4)CC2)C1 (configuration not stated) returned Rce1 inh inactive, PfM18AAP inh-1 inactive, DNA FID counter inactive and Kir21 block inactive.
Screening Cc1cc(-c2ccc(/C=N/n3cnnc3)o2)c(C)c([N+](=O)[O-])c1 returned Rce1 inh inactive, PfM18AAP inh-1 43, DNA FID counter inactive, Kir21 block inactive, PfM18AAP inh-2 inactive and CTSL1 confirm inactive.
For Cc1cc(/C=N/Nc2ccc([N+](=O)[O-])cn2)c(C)n1-c1ccc(C(=O)O)cc1 the results were Rce1 inh inactive, PfM18AAP inh-1 50, DNA FID counter inactive, Kir21 block inactive, PfM18AAP inh-2 inactive and CTSL1 confirm inactive.
For Cc1cccnc1Nc1nc(-c2ccc(O)cc2O)cs1 the results were Rce1 inh inactive, PfM18AAP inh-1 32, DNA FID counter inactive, Kir21 block inactive, PfM18AAP inh-2 inactive and CTSL1 confirm inactive.
For O=S(=O)(NNC(=S)Nc1ccc(S(=O)(=O)Nc2ncccn2)cc1)c1ccc(Br)cc1 the results were Rce1 inh inactive, PfM18AAP inh-1 41.0, DNA FID counter inactive, Kir21 block inactive, PfM18AAP inh-2 inactive and CTSL1 confirm inactive.
Screening COc1ccc(N2CCN(c3ccnc4cc(Cl)ccc34)CC2)cc1 returned Rce1 inh inactive, PfM18AAP inh-1 inactive, DNA FID counter inactive and Kir21 block inactive.
O=C(/C=C/c1cccs1)N1CCN(c2ccc(O)cc2)CC1 was read as Rce1 inh inactive, PfM18AAP inh-1 45, DNA FID counter inactive, Kir21 block inactive, PfM18AAP inh-2 inactive and CTSL1 confirm inactive.
For Cc1cc(OC(=O)c2cc(C(F)(F)F)cc(C(F)(F)F)c2)c([N+](=O)[O-])c(=O)[nH]1 the results were Rce1 inh inactive, PfM18AAP inh-1 inactive, DNA FID counter inactive and Kir21 block inactive.
CN(C)c1ccc(NC(=S)c2ccc3ccccc3n2)cc1 was read as Rce1 inh inactive, PfM18AAP inh-1 35, DNA FID counter inactive, Kir21 block inactive, PfM18AAP inh-2 inactive and CTSL1 confirm inactive.
Screening Oc1ccc(N2CCN(c3ccnc4cc(Cl)ccc34)CC2)cc1 returned Rce1 inh inactive, PfM18AAP inh-1 38.2, DNA FID counter inactive, Kir21 block inactive, PfM18AAP inh-2 inactive and CTSL1 confirm inactive.
Cc1ccc(S(=O)(=O)c2nnn3c2nc(NC2CCN(Cc4ccccc4)CC2)c2ccccc23)cc1C was read as Rce1 inh inactive, PfM18AAP inh-1 inactive, DNA FID counter inactive and Kir21 block inactive.
COc1ccc(/C(C)=N/Nc2nc3ccccc3nc2C)cc1 was read as Rce1 inh inactive, PfM18AAP inh-1 56, DNA FID counter inactive, Kir21 block inactive, PfM18AAP inh-2 inactive and CTSL1 confirm inactive.
For CC(C)c1nnc(NC(=O)CSc2ncn[nH]2)s1 the results were Rce1 inh inactive, PfM18AAP inh-1 42.3, DNA FID counter inactive, Kir21 block inactive, PfM18AAP inh-2 51.7 and CTSL1 confirm inactive.
Cc1cccc(N=C(NO)c2nonc2N)c1 was read as Rce1 inh inactive, PfM18AAP inh-1 33, DNA FID counter inactive, Kir21 block inactive, PfM18AAP inh-2 inactive and CTSL1 confirm inactive.
O=C(Cc1ccc(Cl)cc1)NNC(=S)NC(=O)c1cccnc1 was read as Rce1 inh inactive, PfM18AAP inh-1 50, DNA FID counter inactive, Kir21 block inactive, PfM18AAP inh-2 inactive and CTSL1 confirm inactive.
For COCCN=c1scc(-c2cccs2)n1/N=C/c1ccc(O)c(O)c1O the results were Rce1 inh inactive, PfM18AAP inh-1 42, DNA FID counter inactive, Kir21 block inactive, PfM18AAP inh-2 inactive and CTSL1 confirm inactive.
`Cc1ccc(C(C(=O)NC(C)(C)C)N(Cc2cccs2)C(=O)c2csnn2)cc1` (configuration not stated) gave Rce1 inh inactive, PfM18AAP inh-1 35.1, DNA FID counter inactive, Kir21 block inactive, PfM18AAP inh-2 inactive and CTSL1 confirm inactive.
